# From PubChem BioAssay AID504834 (National Center for Advancing Translational Sciences (NCATS), 2011)
# Hit rate of the full screen: of about 320,000 compounds, about 22,000 (6.9%) were called active. Inconclusive results (about 27%) are left out. The full list was thinned out, with actives kept by preference. Values without a mark were called inactive. Calls come from the whole dose curve; as a rule, active = well fitted inhibition curve with a large enough effect; inconclusive = small, poorly fitted or top-dose-only effect, or another doubt; inactive = no such curve, though single readings can be large or run the other way.
# Assay: Primary qHTS for delayed death inhibitors of the malarial parasite plastid, 96 hour incubation
# Details: P. falciparum luciferase reporter growth; series mostly up to 28.7 µM; activity change, negative = inhibition: at the top concentration
# Outline: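 Delayed-death screen, second-generation endpoint: infected erythrocytes, 2% hematocrit, 0.05% parasitemia final; 96 hours at 37 C, 5% CO2; luciferase detection reagent; luminescence decrease equals reduced growth.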
# % is set by controls: 0 for no effect and ±100 for the full control effect; potency is the fitted concentration of half-maximal effect.
Compound,"activity change, negative = inhibition",Potency
COc1cccc(CNC(=O)c2cccnc2Sc2ccc(Cl)cc2)c1,-1.02%,
Cc1cc(N2CCCC2)n2nc(C)c(-c3ccccc3)c2n1,61.6%,
CC1CCCCN1S(=O)(=O)c1ccc(C(=O)Nc2nnc(-c3cccs3)o2)cc1 (stereo unspecified),-0.7%,
CC(C)N1C(=O)C2C(C(=O)NC3CCCCC3)C3C=CC2(O3)C1C(=O)NC1CCCC1 (stereo unspecified),-1.06% [at 5.75 µM],
Cc1cc(-c2ccc(C)c(S(=O)(=O)NCCCN(Cc3ccccc3)C(C)C)c2)on1,10.5%,
COc1ccc(N2CCN(C(=O)CSc3ncnc4c3cnn4-c3ccc(OC)cc3)CC2)cc1,-5.18%,
S=C(NCCC1=CCCCC1)Nc1ccccc1,,0.586 µM (active)
CC1(C)CCc2nc(SCc3ccccc3)c(C#N)cc2C1,,6.57 µM (active)
O=c1c(-c2ccccc2)coc2c(CN3CCOCC3)c(O)ccc12,17.4%,
COc1ccc(Nc2nnc(C)c3ccccc23)cc1,2.93%,
Cc1ccc(SCC(=O)Nc2ncc(C)s2)cc1,3.99%,
CCOC(=O)c1c(C)[nH]c(C(=O)NCc2ccccc2OC)c1C,55.2%,
CCOC(=O)C1C(c2ccc(Cl)cc2)NC(=S)NC1(O)C(F)(F)F (stereo unspecified),7.76%,
C=C(C)c1cccc(C(C)(C)NC(=O)NCCN(CC)CC)c1,,4.15 µM (active)
O=C(O)c1ccc(OCC2CCCO2)cc1 (stereo unspecified),-21.2%,
O=C(NCc1ccccc1Cl)C1CCN(c2ncnc3c2nc2n3CCCCC2)CC1,17.6%,
Cc1ccc(Sc2cc(C(=O)c3ccccc3C(=O)O)ccc2[N+](=O)[O-])cc1,-11.7%,
CNC[C@H](CC1CCCCC1)NC[C@H](NCCC1CCCC1)[C@H](C)O,,11.7 µM (active)
CC(=O)c1ccc(NC(=O)CCc2nnc3ccc(NCc4ccco4)nn23)cc1,15.2%,
C/C(=N\NC(=S)NC1CCCCC1)c1ccc(C)o1,,4.65 µM (active)
CC1CCN(C(=O)c2ccc(S(=O)(=O)Cc3cc(F)ccc3F)c([N+](=O)[O-])c2)CC1,,10.4 µM (active)
CCOC(=O)CN(Cc1ccc(OC)c(OC)c1)S(=O)(=O)c1ccc(OC)cc1,,9.28 µM (active)
CSc1ncccc1C(=O)NCc1ccccc1Cl,18%,
CCN(CC(=O)NCC(=O)Nc1cccc(C)c1C)Cc1ccccc1,-12.1%,
O=C(CN1CCCCC1)NC(=O)Nc1ccccc1F,34.5%,
COc1ccc(N=C(C)c2sc3ccccc3c2O)cc1,166%,

Compound,"activity change, negative = inhibition",Potency
CCOc1ccc(N2C(=O)CSC2=NC#N)cc1,-2.8%,
CCOc1ccccc1C1CC(c2ccc(Cl)cc2)Nc2nc(N)nn21 (stereo unspecified),,10.4 µM (active)
O=C(O)/C=C/c1cn(-c2ccccc2)nc1-c1cccs1,54.1%,
Cn1c(SCC(=O)N/N=C/c2ccc(O)c(O)c2)nc2ccccc21,0.417%,
CCCCNC(=O)CCn1c(=S)[nH]c2cc3c(cc2c1=O)OCO3,139%,
Cc1cc(N/N=C/c2ccccc2F)c2ccccc2n1,2.63%,
Cc1cc(=O)n2nc(N3CCCC3C(=O)NCCCN3CC(C)CC(C)C3)sc2n1 (stereo unspecified),-31.2%,
COCCn1cnc2c1c(=O)n(CC(=O)NN)c(=O)n2Cc1ccccc1,-3.42%,
O=C(N/N=C/c1ccccn1)c1cccc(NC(=O)c2ccc(Cl)cc2)c1,34.1%,
Cc1nc(C)c(-c2csc(NCCc3ccccc3)n2)s1,9.36%,
Cc1c(C)c(C)c(S(=O)(=O)N2CCC3(CC2)OCCO3)c(C)c1C,-0.851%,
Cc1nc2ncnn2c(C)c1CCC(=O)N1CCN(C(=O)c2ccco2)CC1,37%,
OCC[C@H]1C[C@H](O)[C@@H](O)[C@]2(CCc3ccccc3O2)O1,0%,
O=C(COC(=O)c1ccccc1Cl)NC1CCCCCCC1,22.8%,
Cc1ccc2nc(S(=O)(=O)O)[nH]c2c1,20.9%,
Cc1cc(C)nc(N/N=C/c2ccc([N+](=O)[O-])o2)n1,,5.22 µM (active)
Cc1cc(NC(=O)CSc2nnc(-c3ccc(Cl)s3)o2)no1,5.07%,
CCOC(=O)c1cccc(NC(=O)CN2C(=O)C3CC=CCC3C2=O)c1 (stereo unspecified),-20.6%,
COc1cccc2c(=O)n(CC(=O)N3CCCCCC3)ccc12,-12.4%,
NS(=O)(=O)c1cccc(NC(=O)CC23CC4CC(CC(Br)(C4)C2)C3)c1,23.8%,
CC(C)CC(=O)c1c[nH]c(C(=O)NCc2ccccc2)c1,-10.9%,
COc1cc2ccccc2cc1C(=O)N1CCOCC1,6.89%,
CCc1nnc(NC(=O)/C=C/c2ccc(C)o2)s1,,10.4 µM (active)
CCOCc1nnc(NC(=O)CCS(=O)(=O)Cc2ccccc2)s1,8.85%,
COC(=O)c1ccc(CSc2nnc(NC(C)C)s2)cc1,-3.42%,
